Measurements from the supplement of paper PMC6555819.

Key:
Test in all cases: PBM binding z-score (relative to random genomic background probes); higher = stronger binding; sequences stand for … in GC…GCGATTGACAGCGTAGAATGAAGG
[1] = test system: FXR:RXRa (NR concentration 270 nM, RXRa partner concentration 90 nM)
Summary of the method: (§1)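 Binding z-scores were set against random background probes. The data came from custom Agilent 4×180K protein-binding microarrays carrying double-stranded probes with 34-nt variable regions, incubated 1 h with ligand-free nuclear receptor dimers. Partner-specific antibodies detected binding, and scanned fluorescence was regression-normalized.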

[2] = test system: LXRa:RXRa (NR concentration 270 nM, RXRa partner concentration 90 nM)
Summary of the method: as §1

[3] = test system: LXRa homodimer (NR concentration 270 nM)
Summary of the method: as §1

[4] = test system: LXRb:RXRa (NR concentration 270 nM, RXRa partner concentration 90 nM)
Summary of the method: as §1

[5] = test system: LXRb homodimer (NR concentration 270 nM)
Summary of the method: as §1

[6] = test system: PPARa:RXRa (NR concentration 270 nM, RXRa partner concentration 90 nM)
Summary of the method: as §1

[7] = test system: PPARg:RXRa (NR concentration 180 nM, RXRa partner concentration 90 nM)
Summary of the method: as §1

[8] = test system: PPARg:RXRa 270nM:90nM, anti-RXR (NR concentration 270 nM, RXRa partner concentration 90 nM)
Summary of the method: as §1

[9] = test system: PPARg:RXRa 30nM:10nM, anti-RXR (NR concentration 30 nM, RXRa partner concentration 10 nM)
Summary of the method: as §1

[10] = test system: PPARg:RXRa 90nM:30nM, anti-RXR (NR concentration 90 nM, RXRa partner concentration 30 nM)
Summary of the method: as §1

[11] = test system: PPARg:RXRa DBDmut IVT, anti-RXR (DBD mutation: RXRa K156A/R161A, NR concentration 270 nM, RXRa partner concentration 90 nM)
Summary of the method: as §1

[12] = test system: PPARg:RXRa IVT, anti-PPARg (NR concentration 270 nM, RXRa partner concentration 90 nM)
Summary of the method: as §1

[13] = test system: PPARg DBDmut:RXRa IVT, anti-PPARg (DBD mutation: PPARg1 K132A/R137A, NR concentration 270 nM, RXRa partner concentration 90 nM)
Summary of the method: as §1

[14] = test system: PPARg DBDmut IVT, anti-PPARg (DBD mutation: PPARg1 K132A/R137A, NR concentration 270 nM)
Summary of the method: as §1

[15] = test system: PPARg homodimer (NR concentration 180 nM)
Summary of the method: as §1

[16] = test system: PXR:RXRa (NR concentration 270 nM, RXRa partner concentration 90 nM)
Summary of the method: as §1

[17] = test system: PXR homodimer (NR concentration 270 nM)
Summary of the method: as §1

[18] = test system: RARa:RXR (NR concentration 270 nM, RXRa partner concentration 90 nM)
Summary of the method: as §1

[19] = test system: RARa homodimer (NR concentration 270 nM)
Summary of the method: as §1

[20] = test system: RARb:RXRa (NR concentration 270 nM, RXRa partner concentration 90 nM)
Summary of the method: as §1

Row | Sequence | PBM binding z-score [1] | PBM binding z-score [2] | PBM binding z-score [3] | PBM binding z-score [4] | PBM binding z-score [5] | PBM binding z-score [6] | PBM binding z-score [7] | PBM binding z-score [8] | PBM binding z-score [9] | PBM binding z-score [10] | PBM binding z-score [11] | PBM binding z-score [12] | PBM binding z-score [13] | PBM binding z-score [14] | PBM binding z-score [15] | PBM binding z-score [16] | PBM binding z-score [17] | PBM binding z-score [18] | PBM binding z-score [19] | PBM binding z-score [20]
1 | ACTAGCAGTCCAAGTTTGGGTCACTCAAACAAAG | 0.21 | 0.226 | -0.0309 | 0.795 | -0.524 | 1.13 | -0.105 | 0.22 | -0.155 | -0.0965 | -0.573 | 0.678 | -0.264 | -0.283 | -0.0489 | 0.921 | -0.137 | 1.4 | -0.47 | 1.24
2 | GCAAACAGGTGAAACGCAGGTAACTCAGGGTGGC | -0.182 | -0.0525 | -0.463 | -0.425 | -0.88 | 0.919 | 0.672 | 0.158 | -0.786 | -0.33 | 2.26 | 1.32 | -0.68 | -0.00566 | -0.416 | -0.255 | -0.519 | 0.397 | -0.686 | 0.596
3 | ATAGGTAGGTTACATCCGGGTCATTCAGGCTATG | 2.31 | 4.03 | 1.3 | 2.53 | 0.566 | 3.17 | 2.36 | 2.74 | 0.814 | 1.92 | 3.73 | 3.91 | 0.843 | 0.221 | 1.99 | 3.53 | 3.04 | 3.51 | 1.15 | 2.39
4 | TTACCAAGGTGGAAGGTCGTTGATGCACGCCTTG | 0.529 | 0.656 | -0.194 | 0.41 | -0.809 | 2.03 | 2.43 | 4.41 | 1.94 | 4.21 | -0.302 | 1.09 | -0.236 | -1.11 | 0.535 | 0.751 | -0.0879 | 1.26 | -0.0243 | 0.885
5 | TCGAGTAGGTTAACAATGGGGCATTCAGCTTTCT | 0.324 | 3.77 | -0.204 | 1.79 | -0.704 | 1.59 | 0.576 | 1.22 | 1.31 | 1.29 | 3.65 | 2.78 | 0.124 | 0.191 | 0.25 | 0.403 | -0.277 | 0.753 | -0.553 | 0.976
6 | TCTTGTAGATCCAAGGTTAAGAAAGCCGAAGCCT | 0.319 | 0.55 | -0.254 | 0.993 | -0.378 | 1.65 | 1.15 | 3.41 | 3.23 | 3.55 | 1.7 | 0.596 | 0.181 | 0.325 | 0.227 | 0.966 | 0.261 | 1.18 | -0.206 | 0.88
7 | TCGAGTAGGTTAGTCGGGGCATTCTGCCAACATA | -0.351 | -0.585 | -0.552 | 0.145 | -0.607 | 0.377 | -0.424 | 0.587 | 0.946 | 0.676 | 2.38 | 1.64 | -0.758 | -0.515 | -0.211 | -0.103 | -0.171 | -0.0333 | -0.547 | 0.287
8 | TAGCGTAGGTCATTCAGGGGCCAGTATAGAAAGC | 4.91 | 4.31 | 0.816 | 3.43 | 1.24 | 4.19 | 1.8 | 2.55 | 0.626 | 1.6 | 0.864 | 1.61 | 0.591 | 0.134 | 2.48 | 3.08 | 0.138 | 4.5 | 0.404 | 3.99
9 | CTACCAAGGTGAACAGGGTCGTTGATTACTATTC | 1.07 | 0.788 | -0.0558 | 1.58 | -0.226 | 2.32 | 1.23 | 1.38 | 0.0525 | 0.997 | 1.92 | 2.88 | 0.525 | 0.178 | 0.785 | 1.89 | 0.796 | 2.11 | 0.321 | 1.75
10 | GATACAGGGTCAGATAGAGGCCAGAGTATGGAAA | 4.95 | 3.16 | 0.138 | 3.03 | 0.456 | 4.58 | 3.32 | 3.11 | 1.18 | 2.09 | 1 | 2.53 | 1.35 | 0.368 | 2.7 | 3.26 | 0.844 | 4.13 | 0.243 | 3.97
11 | CTCGATAGGTCGTGCTCAGGTGAGTATACCAAAC | 0.909 | 0.843 | -0.342 | 0.951 | -0.454 | 1.82 | 0.11 | 0.394 | -0.186 | -0.0239 | 0.241 | 0.78 | -0.285 | 0.141 | 0.257 | 0.623 | -0.52 | 1.44 | -0.705 | 1.77
12 | GCTGCTAGGACAACTGATGGTCAGCTAAAGCTCG | -0.547 | -0.859 | -0.672 | -1.14 | -1.05 | -1.94 | -0.0624 | -0.895 | -0.952 | -1.12 | 0.688 | -0.573 | -1.55 | -1.57 | -1.24 | -1.1 | -1.66 | -1.08 | -1.4 | 0.341
13 | CATACTAGGTCACGAAAGGTCAAAGTCGAATGAC | 7.5 | 8.25 | 8.77 | 7.29 | 3.6 | 6.39 | 9.53 | 7.93 | 6.31 | 8.01 | 7.83 | 8.34 | 2.56 | 1.91 | 3.01 | 7.08 | 3.85 | 7.57 | 4.19 | 5.65
14 | ATATTTAGGTTAAGGGTCATTCAGGTTGGTTCGC | 5.26 | 4.78 | 3.91 | 4.61 | 3.14 | 6.38 | 11 | 9.52 | 9.42 | 10.5 | 6.47 | 7.1 | 5.34 | 5.2 | 5.4 | 5.69 | 3.67 | 5.96 | 5.28 | 3.68
15 | ACTATTAGTTGACTTAGGGCAACCAATACGACGC | 0.265 | 0.363 | 0.224 | 0.227 | 0.496 | 0.111 | 0.997 | 0.305 | 0.385 | 0.219 | 0.203 | 0.66 | 0.926 | 0.817 | 0.6 | 0.385 | 0.557 | 0.714 | 0.139 | 0.985
16 | CAGCCTAGGACAGGGCCAGTATAGGAGGAACGTT | -0.452 | -0.926 | -0.352 | -0.799 | -0.979 | -0.804 | 0.36 | -0.522 | -0.216 | -0.473 | -0.459 | -0.805 | -1.23 | -1.3 | 0.0188 | -0.859 | -0.323 | -0.684 | -0.467 | -0.0437
17 | GTACCAAGGTGAATATGTCGTTGATGAGTAGGCG | 0.455 | 0.146 | -0.0291 | -0.0194 | -0.329 | 0.873 | 0.753 | 0.42 | 0.0719 | 0.185 | 1.28 | 1.95 | 0.633 | 0.3 | 1.32 | -0.126 | 0.282 | 0.44 | 0.46 | 1.22
18 | CAAACTAGGTCAAGAGGACAAAGTCCGCTTCCCG | 3.92 | 2.83 | 1.1 | 1.67 | 0.143 | 4.69 | 7.86 | 6.69 | 4.57 | 6.62 | 8.17 | 8.27 | 2.16 | 2.91 | 1.84 | 1.37 | 0.291 | 2.12 | 0.947 | 4.37
